An excerpt weighted towards active compounds, which were near 2.2% of everything screened.
uPA generation = cell surface uPA generation inhibition; Potency, µM (titrated, usually from 38.3 µM), inactives show at the highest dose activity change, negative = inhibition, actives largely listed as inhibitors; cell surface uPA generation assay, qHTS; 0.31% of 330,000 active; active means well fitted inhibition curve with a large enough effect; inconclusive means small, poorly fitted or top-dose-only effect; inactive means no such curve, though single readings can be large or run the other way; tested in mouse RAW 264.7 cells; further: potency means the concentration at half of the fitted maximal effect; on the % scale 0 is the no-effect control and ±100 the full control effect; nearly all actives have a fitted effect of over 55% in size
CCT chaperon mod = cytosolic chaperonin activity modulation; activity change, % (no concentration beside the values), hits read low; 0.3% of 360,000 active; purified chaperonin ATPase assay, HTRF ADP detection, 30 min; in the data active means activity change below about -30%; further: on the % scale 0 is the no-effect control and ±100 the full control effect
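First, chaperonin was dispensed at 40 nM or 20 nM final depending on batch activity. Next, compounds were pinned at 76 uM and ATP added at 10 uM. After 30 min at 37 °C, ADP detection reagents ran 30 min at ambient temperature.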
HEK293 tox = cytotoxicity counter-screen for GLP-1 receptor inverse agonists | HEK293 cAMP-luciferase reporter cells, luminescence, 24 h | Potency, µM (highest dose often 38.3 µM), without a hit: at the top dose activity change, negative = inhibition, actives largely listed as inhibitors | 0.13% of 410,000 active | AID 624418;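 further: loss of luciferase light is scored as toxicity; potency means the concentration at half of the fitted maximal effect; on the % scale 0 is the no-effect control and ±100 the full control effect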
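A 23 nL compound transfer followed 12 hours of cell culture at 37 deg C; exposure then lasted 24 hr. Luciferase assay detection reagent was dispensed and plates read for luminescence after a 12 min room-temperature wait.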
GLP-1R agonist = GLP-1 receptor (human) agonism | HEK293 GLP-1R CRE-luciferase, luminescence, 4-6 h; cells express a hypersensitive GLP-1R form | AID 624172 | Potency, µM (top dose mostly 45.6 µM), without a hit: at the highest dose activation, actives largely listed as activators | 0.007% of 380,000 active | P43220; further: potency means the concentration at half of the fitted maximal effect; % of control where 0% means no effect
Target sequence (P43220 whole entry, looked up): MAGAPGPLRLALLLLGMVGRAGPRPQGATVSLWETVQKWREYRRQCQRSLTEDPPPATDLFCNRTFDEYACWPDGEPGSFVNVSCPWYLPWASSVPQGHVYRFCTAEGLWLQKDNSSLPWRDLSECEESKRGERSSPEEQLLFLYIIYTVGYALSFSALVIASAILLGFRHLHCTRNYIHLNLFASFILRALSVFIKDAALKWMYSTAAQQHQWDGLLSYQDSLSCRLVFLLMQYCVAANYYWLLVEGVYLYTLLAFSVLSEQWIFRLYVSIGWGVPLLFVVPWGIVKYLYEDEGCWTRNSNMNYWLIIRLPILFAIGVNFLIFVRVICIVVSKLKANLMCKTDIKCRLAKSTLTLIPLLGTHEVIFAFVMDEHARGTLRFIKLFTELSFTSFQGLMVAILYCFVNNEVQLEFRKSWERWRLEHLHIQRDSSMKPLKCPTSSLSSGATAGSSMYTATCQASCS
Mm-Cpn inhibitor = M. maripaludis TRiC chaperonin inhibition; purified Mm-Cpn ATPase, ADP Transcreener TR-FRET; Potency, µM (top dose mostly 76.9 µM), without a hit: at the top dose activity, negative = inhibition, hits mostly inhibitors; 0.031% of 330,000 active; AID 504842; further: potency means the concentration at half of the fitted maximal effect; on the % scale 0 is the no-effect control and ±100 the full control effect; nearly all actives have a fitted effect of over 80% in size
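Reaction buffer contained 30 mM Tris pH 7.4, 100 mM KCl, 5 mM MgCl2 and 1 mM DTT. Mm-CPN (25 nM final) hydrolysed 10 uM ATP over 30 min at 37°C; ADP was read by HTRF.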
GLP-1R inv ag = inverse agonists of human GLP-1 receptor | P43220 | HEK293 GLP-1R CRE-luciferase, luminescence, 24 h; GLP-1R form is constitutively active | Potency, µM (series often up to 38.3 µM), inactives show at the highest dose activity change, negative = inhibition, actives largely listed as inhibitors | 1.6% of 410,000 active; further: potency means the concentration at half of the fitted maximal effect; on the % scale 0 is the no-effect control and ±100 the full control effect; nearly all actives have a fitted effect of over 55% in size
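Inverse agonism was detected as reduced cAMP-driven luciferase luminescence after 24 h compound treatment. The cells were HEK293 clones expressing constitutively active human GLP-1R with the reporter. Reporter-only and GPR119 cell lines served as counterscreen controls.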
* hit, by the source's call; u = inconclusive; x = no result given; [ ] = dose if it differs, or a comment. Unless noted, the call rests on the fitted dose curve; in most records, active means well fitted curve in the direction sought with a large enough effect; inconclusive means small, poorly fitted or top-dose-only effect, or another doubt; inactive means no such curve, though single readings can be large; an effect the other way counts as inactive or inconclusive.

SMILES	uPA generation	CCT chaperon mod	HEK293 tox	GLP-1R agonist	Mm-Cpn inhibitor	GLP-1R inv ag
Cc1cccc(NCC(=O)N/N=C\c2c[nH]c3ccccc23)c1	-11%	0	u	0%	-1%	10µM*
CCN(CC)S(=O)(=O)c1ccc2oc(SCC(=O)NC3CC3)nc2c1	-2%	-3	18%	-7%	2%	1%
CCN1CCN(Cc2ccc(NC(=O)c3ccc(C)c(NC(=O)c4nccn4C)c3)cc2C(F)(F)F)CC1	7%	1	-3%	-5%	-2%	-25%
Cc1ccnc(NC(=O)C2CCN(S(=O)(=O)c3ccc(Cl)c(C(F)(F)F)c3)CC2)c1	1%	-1	2%	2%	-1%	-10%
CSc1ccc(CCNC(=O)CCc2c(C)nc3c(-c4ccccc4)c(C)nn3c2C)cc1	x	x	0%	-1%	x	-14%
CCN(CC)CCCNC(=O)c1nn(-c2cccc(OC)c2)c(=O)c2ccccc12	-1%	-76*	-5%	7%	-1%	-31%
CCCCNC(=S)NNC(=O)CCn1cc(C)cn1	2%	0	u	-1%	0%	7.9µM*
O=C(NCCCN1CCOCC1)c1ccc2c(c1)N(Cc1ccc(F)cc1)CCS2	-6%	0	-3%	0%	-3%	2.2µM*
Cc1ccc(NC(=O)c2cc(S(=O)(=O)N3CCCCC3)c[nH]2)cc1N(C)C	x	x	-11%	x	x	11%
CC(=O)N/N=C/c1ccccc1OCCOc1cccc(C)c1	13µM*	-3	-12%	15%	-1%	u
O=C(NCCc1ccc(F)cc1)NC12CC3CC(CC(C3)C1)C2	3%	-2	15%	0%	0%	u
COc1cc(C(=O)OCC(=O)Nc2sccc2C(N)=O)cc(OC)c1OC	3.2µM*	-2	-39%	14%	-8%	u
COc1cc(/C=C/c2nc3cc(Cl)ccc3c(=O)n2-c2ccc(C)cc2C)cc(OC)c1OC	x	x	3%	x	x	-5%
O=[N+]([O-])c1ccc(NN=Cc2cc(Br)ccc2O)nc1	-13%	-4	u	11%	x	2.8µM*
Cc1nn(CC(=O)NC2CC2)c(=O)c2cc3cc(F)ccc3n12	x	x	4%	x	x	-4%
CCOC(=O)c1ccc(NC(=O)C2(c3ccc(OC)cc3)CCCC2)cc1	0%	0	-16%	2%	-5%	5µM*
Cc1cccc(CNC(=O)c2ccc(NC(=O)N3CC(C)Sc4ccccc43)cc2)c1 (centres undefined)	x	x	3%	x	x	u
CCOc1cc(N2CCOCC2)c(OCC)cc1NC(=O)CSc1ccccc1C(=O)O	-12%	1	3%	-4%	0%	14%
CCOC(=O)C(=CNc1cc(Cl)c(-c2ccco2)c(Cl)c1)C(=O)OCC	14%	0	34%	12%	-5%	10µM*
Cc1ccc2cc(NC(=O)c3ccc(C(C)(C)C)cc3)ccc2n1	-9%	-2	-35%	-4%	-1%	4µM*
O=S(=O)(c1cccs1)N1CCN(CC(O)COc2cc(Cl)ccc2Cl)CC1 (centres undefined)	-10%	-3	-28%	1%	2%	7.9µM*
Cc1ccc2nc(-c3ccc(NC(=O)CNC4CC4)cc3)sc2c1	u	1	4%	-5%	-12%	13µM*
CCCNC(=O)C1CCN(Cc2cc3ccccc3n2Cc2ccccc2)CC1	x	x	-6%	x	x	u
CCOc1cc(N2CCOCC2)c(OCC)cc1NC(=O)Cn1cnnn1	-12%	-2	4%	2%	4%	6%
CCOc1ccc(NC(=O)CN(C)C(=O)CCNC(=O)c2ccccc2Cl)cc1OCC	2%	-44*	5%	-10%	-3%	13%
SMILES	uPA generation	CCT chaperon mod	HEK293 tox	GLP-1R agonist	Mm-Cpn inhibitor	GLP-1R inv ag
CCOC(=O)C1(Cc2ccc(OC)cc2)CCN(C(=O)c2ccoc2C)CC1	-10%	-4	1%	-6%	-1%	u
CCC(Cc1ccccc1)NC(=O)Cn1cccc1C(=O)c1ccccc1 (centres undefined)	-6%	-42*	u	0%	-4%	u
COCCNC(=O)C1CCN(Cc2cc3ccccc3n2Cc2ccc(C)cc2)CC1	x	x	-9%	x	x	10µM*
Cc1nc(N2CCOCC2)c2c(C(=O)N(C)Cc3ccccc3)c(C)oc2n1	x	x	2%	x	x	13%
CCCCCCCCCOC(=O)C(CC(=O)O)N1CCOCC1 (centres undefined)	-6%	0	-12%	2%	1%	-16%
O=C(CN1CCCC1)Nc1ccccc1Sc1ccccc1	8%	-1	6%	19%	0%	u
CCc1ncc(C(O)c2ccc(Cl)cc2)n1Cc1ccccc1 (centres undefined)	x	-2	-4%	-8%	x	8.9µM*
CC(C)c1ccc(S(=O)(=O)N2CCC(n3c(C(F)(F)F)nc4cccnc43)CC2)cc1	x	x	10%	x	x	16%
N=c1sccn1CC(=O)Nc1cccc2ccccc12	5%	-122*	-14%	2%	1%	-25%
O=C(Nc1ccccc1NC(=O)NC1CCCCC1)NC1CCCCC1	x	-2	3%	22%	0%	1%
CCC1Nc2ncnc(N3CCc4ccccc4C3)c2N(Cc2ccc(Cl)cc2)C1=O (centres undefined)	u	-3	-16%	-2%	-13%	7.9µM*
COc1ccc(-c2cc(C(F)F)n3ncc(C(=O)N4CCCCC4)c3n2)cc1	-11%	0	58%	u	0%	4%
CCOc1ccc(-n2c(SCC(=O)N3CCc4ccccc43)nc3c([nH]c4ccccc43)c2=O)cc1	x	x	5%	-4%	x	-2%
CC(C)CNS(=O)(=O)c1ccc(CCC(=O)Nc2cc(Cl)ccc2Oc2ccccc2)cc1	1%	-3	4%	3%	-2%	13µM*
CCOc1ccc(NC(=O)c2ccccn2)cc1	1.6µM*	-5	-9%	-28%	0%	2µM*
O=C(CSc1nc(-c2ccccc2)c(-c2ccccc2)o1)N1CCCCC1	x	1	2%	-1%	x	11µM*
O=C(N/N=C/c1c[nH]c2ccccc12)C1CC1(c1ccccc1)c1ccccc1 (centres undefined)	6%	-7	u	-30%	0%	4.5µM*
COc1cc(NC(=O)Cn2c(=O)n(Cc3ccccc3OC)c(=O)c3cccnc32)cc(OC)c1	x	x	-2%	x	x	-19%
